Assay outcomes as filed in PubChem BioAssay.
Wnt bcat act: activates Wnt/beta-catenin signaling in a reporter cell assay; activator, plate reader; 300,000 tested, 1.2% active; activation, % at 9.35 µM; in the data active = activation above about 30%, passing the limit was not always enough; inconclusive = no clear call, values can overlap the other calls
MITF TRPM1 HTS: MITF TRPM1 promoter activation in melanoma cells | SK-MEL-5 TRPM1-promoter luciferase, 24 h; % of positive control, neutral wells = 0 | activation, % at 12.5 µM | 300,000 tested, 0.75% active | AID 588334;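 active = mean activation of at least 80% with every replicate also reaching 80%; inconclusive = mean reaches 80% but some replicate falls short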
Statin myotox sup: suppression of simvastatin myotoxicity; C2C12 myotubes + simvastatin, ATP luminescence, 48 h; scaled: DMSO 0, geranylgeraniol control 100; rescue of ATP level, % at 7.49 µM; 330,000 tested, 0.78% active;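 active = mean ATP rescue above about 67%, or every replicate alone reaching that limit, limit read from the data, passing the limit was not always enough; inconclusive = no clear call, values can overlap the other calls; inactive = mean under the limit and some replicate under it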;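 also: myotubes were challenged with 10 µM simvastatin during compound exposure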
esBAF inh: SWI/SNF esBAF complex inhibition; mouse ES cells, Bmi1-luciferase knock-in reporter, 24 h; 100% = twice the neutral-well signal; reporter increase, % at 12.5 µM; 350,000 tested, 2% active; in the data active = activation above about 40%; inconclusive = no clear call, values can overlap the other calls;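 also: a rise in the Bmi1 reporter signal indicates esBAF inhibition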
FXN GAA850 act: increases GAA850 frataxin promoter reporter activity; HEK293 lucGAA850 FXN promoter luciferase reporter, 24 h; percent of 10 µM SAHA response; activation, % at 6 µM; 360,000 tested, 0.56% active; AID 540364;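 active = activation above the average of all compounds screened plus 3 SD, cutoff fixed separately per campaign, cut at about 7.5% in these data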
Hits are given with their value; - = inactive; ? = inconclusive; . = not tested or not shown. Sampled rows, rich in hits. Any-hit rate of the full collection: about 3.3%.

SMILES	Wnt bcat act	MITF TRPM1 HTS	Statin myotox sup	esBAF inh	FXN GAA850 act
COc1ccccc1C(=O)N/C(N)=N/c1nc2ccccc2o1	-	-	-	51	-
CC1CC(=O)C(C(C2=C(O)CC(C)CC2=O)c2ccccc2)=C(O)C1 (stereo not given)	-	-	101	.	-
CC1(C(=O)NCc2ccc3c(c2)OCO3)CCN1C(=O)C1(c2ccc(Cl)cc2)CC1 (stereo not given)	-	.	-	-	-
COC(=O)C[C@H]1C[C@@H]2c3cc(NC(=O)CC4CC4)ccc3O[C@@H]2[C@@H](CO)O1	.	.	-	-	.
O=c1[nH]c(=O)c2ccccc2o1	-	.	.	.	.
CCC(=O)N1[C@H](CO)[C@@H](c2ccc(C3=CCCC3)cc2)[C@H]1CNC(=O)CN(C)C	.	.	-	-	.
C[C@H](CO)N1C[C@H](C)[C@H](CN(C)Cc2ccc(C(=O)Nc3ccccc3N)cc2)Oc2ccc(NC(=O)Cn3cnnn3)cc2C1=O	.	.	100	-	.
COc1ccc(CNC(=O)C2CCCN(S(=O)(=O)c3c(C)n[nH]c3C)C2)cc1 (stereo not given)	.	-	-	-	-
COc1ccccc1Cc1c(-c2ccccc2)nc2ccc(Br)cn12	-	.	-	52	.
COc1ccc(-c2cc(-c3ccc(OC)cc3)nc(-c3ccc4c(c3)NC(=O)CO4)c2)cc1	-	-	-	-	-
CN(CC(=O)Nc1ccc(Cl)c(S(=O)(=O)N(C)C)c1)Cc1ccccc1	-	-	-	65	-
C[C@H](NC(=O)C[C@H]1C=C[C@@H](NC(=O)Cc2ccccn2)[C@@H](CO)O1)c1ccccc1	.	.	-	-	.
Cc1[nH]n(-c2ccccc2)c(=O)c1C(C[N+](=O)[O-])c1ccccc1Cl (stereo not given)	.	-	118	-	-
CC(C)Cn1c(NCCO)nc2ccccc21	-	-	93	-	-
O=c1cc(-c2ccccc2Cl)oc2c(Br)ccc(O)c12	-	-	-	83	-
COc1ccc(NC2=NCCCCC2)cc1	-	-	-	-	-
O=C(Nc1ccc(O)c2c(=O)cc(-c3ccccc3Cl)oc12)c1ccc(Cl)c(Cl)c1	-	-	-	51	-
COc1cc(NC(=O)c2ccc3nsnc3c2)cc(OC)c1OC	-	-	-	-	-
COC(=O)c1cc(C#N)c(Oc2ccc(OC)cc2)nc1C	-	.	-	-	-
COc1ccc(NC(=O)c2cccc(F)c2)cc1Cl	.	-	-	77	-
Cn1cccc1C(=O)C(=O)Nc1cc(Cl)cc(Cl)c1	-	-	.	49	-
CN(C(=O)c1ccco1)c1nnc(C23CC4CC(CC(C4)C2)C3)s1	-	.	-	67	-
CC(NC(=O)/C=C/c1ccc(Br)cc1)c1ccc(Cl)cc1 (stereo not given)	-	-	-	-	-
Fc1ccccc1CSc1nnc(-c2cccnc2)o1	40	-	.	.	-
O=[N+]([O-])c1ccc(Cl)c(NC(=S)N2CCCC2)c1	-	-	-	52	-
SMILES	Wnt bcat act	MITF TRPM1 HTS	Statin myotox sup	esBAF inh	FXN GAA850 act
COc1ccc(-c2coc3cc(OC4OC(CO)C(O)C(O)C4O)cc(O)c3c2=O)cc1 (stereo not given)	56	?	-	-	-
C[C@@H]1CN([C@@H](C)CO)C(=O)Cc2cc(NC(=O)Nc3ccc4c(c3)OCO4)ccc2O[C@H]1CN(C)Cc1ccc(Cl)c(Cl)c1	.	.	-	-	.
CCOc1cc(N2CCOCC2)c(OCC)cc1NC(=O)CN1C(=O)NC2(CCc3ccccc32)C1=O (stereo not given)	-	-	89	-	-
Cc1ccc(Nc2nc(N)nc(COC(=O)C3=COCCO3)n2)cc1	?	95	-	-	-
CNC[C@@H]1Oc2ccc(NC(=O)Nc3ccccc3)cc2C(=O)N([C@H](C)CO)C[C@@H]1C	.	.	-	-	.
CO[C@@H]1CN(C)C(=O)c2ccc(NC(C)=O)cc2OC[C@H](C)N(Cc2ccncc2)C[C@H]1C	.	.	-	-	.
COc1ccc(/C=N/NS(=O)(=O)c2ccc(C)cc2)cc1OC(=O)c1ccccc1	.	-	-	-	-
COc1ccccc1Nc1nc2ccccc2n1C	-	92.2	-	64.6	-
C=CCSc1nc(C)c2cc(C)cc(C)c2n1	-	-	133	-	-
O=c1cc(-c2ccccc2Cl)oc2cccc(O)c12	-	-	-	-	-
